A short description of test [1]: NCI Yeast Anticancer Drug Screen. Data for the rad50 strain (AID 155).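 Also: 0% = growth of vehicle-only cultures of the same strain.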 The following applies: S. cerevisiae rad50 strain growth inhibition; at 50.0 µM; active compounds read high. In outline: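 Cells are treated with compound, grown, and their growth is then scored against vehicle-only cultures of the same repair-deficient yeast strain.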
A short description of test [2]: NCI Yeast Anticancer Drug Screen. Data for the mec2-1 strain (AID 157). Conditions: S. cerevisiae mec2-1 strain, at 50.0 µM, active compounds read high. In outline: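 Strain: mec2-1 (DNA repair/cell cycle alteration). Compound exposure, then growth measured; inhibition expressed relative to vehicle.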
Test [3] can be described thus: NCI Yeast Anticancer Drug Screen. Data for the sgs1 mgt1 strain (AID 161).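 Also: 0% = growth of cultures given vehicle only.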 The following applies: S. cerevisiae sgs1 mgt1 strain, at 50.0 µM, active compounds read high. In outline: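 Read-out: growth inhibition vs vehicle controls. Cells: mutant yeast strain deficient in DNA damage repair.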
Test [4] can be described thus: NCI Yeast Anticancer Drug Screen. Data for the cln2 rad14 strain (AID 165).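 Also: 0% = growth equal to vehicle treated cultures.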 The following applies: S. cerevisiae cln2 rad14 strain, at 50.0 µM, active compounds read high. In a few lines:
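Compounds are applied to the cln2 rad14 yeast strain, and growth is then compared with that of vehicle-treated cultures to give inhibition.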

Test [5] can be described thus: NCI Yeast Anticancer Drug Screen. Data for the bub3 strain (AID 167). Conditions: S. cerevisiae bub3 mutant strain, at 50.0 µM, active compounds read high. In outline: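 Part of a panel of yeast mutants defective in DNA damage repair or cell cycle regulation. Each strain is grown with compound, and inhibition is calculated relative to solvent-treated cultures.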
The nature of test [6]: NCI Yeast Anticancer Drug Screen. Data for the mlh1 rad18 strain (AID 175). The following applies: S. cerevisiae mlh1 rad18 strain growth inhibition; at 50.0 µM; active compounds read high. In outline: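 Read-out is yeast growth inhibition, calculated against vehicle-only controls. The compound was applied to a strain engineered with DNA damage repair alterations.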

Compounds without any hit were thinned out: in the full panel of roughly 79,000, 15% have a hit. Calls of active or inactive are those of the source. Rule as the data show it: active = growth inhibition above about 70%; inactive = the rest.

Regarding `CC(=O)c1cccc2cc(CC(=O)c3ccccc3)c(=O)oc12`, the growth inhibition in test [1] is 12.2% (inactive); in test [2], 5.6% (inactive); in test [3], 6.4% (inactive); in test [4], -33.1% (inactive); in test [5] it was 11.1% (inactive); in test [6], 1.35% (inactive).
Take `C[N+](C)(C)CC(=O)N/N=C(\C(=O)NC1=C(Cl)C(=O)c2ccccc2C1=O)C(C#N)c1csc(-c2ccc([N+](=O)[O-])cc2)n1` (configuration not stated): the growth inhibition was 14.8% (inactive) in test [1]; 26.6% (inactive) in test [2]; -5.8% (inactive) in test [3]; 17.6% (inactive) in test [4]; 33.5% (inactive) in test [5]; 19.9% (inactive) in test [6].
For the compound `Cc1cc(Cl)c2c(c1)C(=O)C(C)C2.[Cu+2]` (configuration not stated), the growth inhibition in test [1] is -13.1% (inactive); in test [2], -10.2% (inactive); in test [3], -18.8% (inactive); in test [4], -26.4% (inactive); in test [5], -6.65% (inactive); in test [6], -6.2% (inactive).
As to `c1ccc2[nH]c(N=Nc3cccc4c(N=Nc5cc6ccccc6[nH]5)cccc34)cc2c1`, the growth inhibition in test [1] is 5.1% (inactive); in test [2], -11.4% (inactive); in test [3], -13.7% (inactive); in test [4], 18.1% (inactive); in test [5], -2.6% (inactive); in test [6], 8.65% (inactive).
For the compound `CC(=O)CC(=O)c1ccc(Cl)cc1`, the growth inhibition in test [1] was -28.4% (inactive); in test [2], -11.4% (inactive); in test [3] it was -10.8% (inactive); in test [4] it was -13.6% (inactive); in test [5], -4.1% (inactive); in test [6], -0.25% (inactive).
Turning to `CCOP(=O)(OCC)/C(C#N)=C/c1cnc(-c2ccccc2)[nH]1`, the growth inhibition is -38% (inactive) in test [1]; -4.85% (inactive) in test [2]; -32.8% (inactive) in test [3]; 16.1% (inactive) in test [4]; 13.4% (inactive) in test [5]; -34% (inactive) in test [6].
On to `CC(CCc1ccccc1)N(C)C(=O)CNC(=O)CN1C(=O)c2ccccc2C1=O` (configuration not stated), for which the growth inhibition in test [1] was -18.9% (inactive); in test [2] it was 1.35% (inactive); in test [3] it was 6.85% (inactive); in test [4], -1.25% (inactive); in test [5] it was -15.1% (inactive); in test [6], -6.9% (inactive).
As to `CN(C)CC(CN(C)C)C(O)c1ccccc1` (configuration not stated), the growth inhibition in test [1] is 2.4% (inactive); in test [2], -11.5% (inactive); in test [3], -6.35% (inactive); in test [4] it was 12% (inactive); in test [5], -4.8% (inactive); in test [6], -13.1% (inactive).
Take `CO/C(N)=C(\C#N)N=Cc1ccco1`: the growth inhibition in test [1] is -21.4% (inactive); in test [2], -22.4% (inactive); in test [3] it was -4.65% (inactive); in test [4] it was 11.8% (inactive); in test [5] it was -4.55% (inactive); in test [6] it was 9.3% (inactive).
Consider `O=C(COc1ccc(Cl)c(Cl)c1)Nc1cccc(C(=O)CCl)c1`, for which the growth inhibition in test [1] was 36.6% (inactive); in test [2], 50% (inactive); in test [3], 45.5% (inactive); in test [4], 9.1% (inactive); in test [5] it was 81.3% (active); in test [6] it was 62.8% (inactive).
Turning to `CC1NC(C)c2ccc3ccccc3c2O1` (configuration not stated), the growth inhibition in test [1] is -4.85% (inactive); in test [2], -12.7% (inactive); in test [3], -25.1% (inactive); in test [4], -9.35% (inactive); in test [5] it was -11.2% (inactive); in test [6] it was -6.15% (inactive).
For `CCCCCCCC/C=C/CCCCCCCC(=O)N(CCOC(=O)C(C)(C)C)CCOC(=O)C(C)(C)C`, the growth inhibition in test [1] was 37.5% (inactive); in test [2], 9.5% (inactive); in test [3], 25.6% (inactive); in test [4], 24.2% (inactive); in test [5], -2.45% (inactive); in test [6] it was 39.2% (inactive).
Turning to `[N-]=[N+]=NC1CC(n2ccc(=O)[nH]c2=O)OC1CO` (configuration not stated), the growth inhibition in test [1] is -16.6% (inactive); in test [2], -21.9% (inactive); in test [3] it was 3.3% (inactive); in test [4] it was -13.6% (inactive); in test [5], -12.8% (inactive); in test [6] it was -6.85% (inactive).
As for `Cc1nc2ccc(Cl)c(Cl)c2s1`, the growth inhibition in test [1] is 2% (inactive); in test [2], -16.3% (inactive); in test [3], -3% (inactive); in test [4], -26% (inactive); in test [5], 6.65% (inactive); in test [6], -10.4% (inactive).
With `NCCCCCC(=O)O`, the growth inhibition was -37.5% (inactive) in test [1]; -25.4% (inactive) in test [2]; -17.6% (inactive) in test [3]; 8.2% (inactive) in test [4]; -22% (inactive) in test [5]; -8.4% (inactive) in test [6].
In the case of `N#Cc1nn(CCCl)c(=O)c2ccccc12`, the growth inhibition is 28.7% (inactive) in test [1]; 17.9% (inactive) in test [2]; 10% (inactive) in test [3]; 12.2% (inactive) in test [4]; 12.2% (inactive) in test [5]; 15.4% (inactive) in test [6].
`COC1(OC)CC2C(=O)N(Cc3ccccc3)C1C(S(=O)(=O)c1ccccc1)C2S(=O)(=O)c1ccccc1` (configuration not stated): the growth inhibition in test [1] was 27.6% (inactive); in test [2], 29.5% (inactive); in test [3], 45.5% (inactive); in test [4] it was -31.7% (inactive); in test [5], 50.2% (inactive); in test [6], 64.8% (inactive).
Regarding `C/C(=N/NC(N)=O)C1C2CC3C(C2Cl)C31` (configuration not stated), the growth inhibition in test [1] is 21.4% (inactive); in test [2], -15.3% (inactive); in test [3], -15.1% (inactive); in test [4], -30.6% (inactive); in test [5], 4.7% (inactive); in test [6] it was -2.4% (inactive).
`O=C(NCc1ccccc1)C1CCN(Cc2c[nH]c3ccccc23)CC1`: the growth inhibition in test [1] is -0.3% (inactive); in test [2], -4.4% (inactive); in test [3], 3.15% (inactive); in test [4], 16.5% (inactive); in test [5] it was 1.7% (inactive); in test [6], 28.7% (inactive).
Turning to `CCCC(CCC)(C(=O)O)C(=O)O`, the growth inhibition in test [1] was -10.3% (inactive); in test [2], -25.1% (inactive); in test [3] it was -12.5% (inactive); in test [4] it was 27.5% (inactive); in test [5] it was -17.9% (inactive); in test [6], 11.5% (inactive).
Regarding `COc1ccc(CCN/C=C(\C)C(=O)c2ccc(F)cc2)cc1OC`, the growth inhibition in test [1] was 11.2% (inactive); in test [2], -4.6% (inactive); in test [3] it was -13.6% (inactive); in test [4] it was -29.2% (inactive); in test [5], -13.9% (inactive); in test [6] it was -4.5% (inactive).
Regarding `COc1ccc(C(=O)N/N=C/c2c(C)n(C)n(-c3ccccc3)c2=O)cc1`, the growth inhibition in test [1] is -54.1% (inactive); in test [2] it was -18.6% (inactive); in test [3], -61.2% (inactive); in test [4] it was -6.45% (inactive); in test [5], -52.5% (inactive); in test [6], -48.5% (inactive).
On to `Cc1cc2c3ccccc3n(C)c2c2c1C(=O)C=CC2=O`, for which the growth inhibition is 6.5% (inactive) in test [1]; 20.4% (inactive) in test [2]; 20.9% (inactive) in test [3]; 3.1% (inactive) in test [4]; -7.35% (inactive) in test [5]; 55.8% (inactive) in test [6].
For `CCN(CC)CC(O)c1cccc2cccnc12` (configuration not stated), the growth inhibition in test [1] was 67.7% (inactive); in test [2], -11.4% (inactive); in test [3], 17.4% (inactive); in test [4], 8.8% (inactive); in test [5], 5.2% (inactive); in test [6], 30.2% (inactive).
Take `COc1ccc(S(=O)(=O)Oc2ccc(Cl)cc2)cc1`: the growth inhibition in test [1] was -2.35% (inactive); in test [2], 11.6% (inactive); in test [3] it was 18.1% (inactive); in test [4], -234% (inactive); in test [5] it was 42.5% (inactive); in test [6] it was 9.05% (inactive).
Regarding `COc1ccc(S(=O)(=O)c2ccc(F)cc2)cc1`, the growth inhibition in test [1] was -22.1% (inactive); in test [2], -14.2% (inactive); in test [3], -3.65% (inactive); in test [4], -5.8% (inactive); in test [5], -12.7% (inactive); in test [6], -21.4% (inactive).
In the case of `CCOC(=O)NC(NC(=O)OCC)c1ccc(C(NC(=O)OCC)NC(=O)OCC)cc1`, the growth inhibition in test [1] was 30.9% (inactive); in test [2] it was 13.2% (inactive); in test [3], 5.45% (inactive); in test [4], 5% (inactive); in test [5], 2.8% (inactive); in test [6], 7.9% (inactive).
As to `Cc1cccc(-c2nnc(N)o2)c1[N+](=O)[O-]`, the growth inhibition in test [1] was -36% (inactive); in test [2], -9.6% (inactive); in test [3], -10.6% (inactive); in test [4], 1.75% (inactive); in test [5], -11.4% (inactive); in test [6], -16.4% (inactive).
For `Cc1cccc(C[N+](C)(C)CCO)c1C`, the growth inhibition in test [1] is -0.5% (inactive); in test [2], -13.2% (inactive); in test [3], 3.4% (inactive); in test [4], 6.7% (inactive); in test [5] it was 3.45% (inactive); in test [6] it was -20.6% (inactive).
Consider `O=[N+]([O-])c1ccc2c(c1)Cc1cc([N+](=O)[O-])ccc1-2`, for which the growth inhibition in test [1] is -12.3% (inactive); in test [2], -64.5% (inactive); in test [3], -25.4% (inactive); in test [4], -181% (inactive); in test [5], -54.1% (inactive); in test [6] it was 51.2% (inactive).
Consider `NNC(=Nc1ccccc1)SCc1ccccc1`, for which the growth inhibition was 3.05% (inactive) in test [1]; 0.5% (inactive) in test [2]; 23.4% (inactive) in test [3]; 7.75% (inactive) in test [4]; 20.2% (inactive) in test [5]; -30.9% (inactive) in test [6].
Regarding `Cc1ccc(OCc2ccccc2)n[n+]1[O-]`, the growth inhibition in test [1] is -20.6% (inactive); in test [2], -16.8% (inactive); in test [3], -10.8% (inactive); in test [4] it was -9.85% (inactive); in test [5], -9.7% (inactive); in test [6], -3% (inactive).

These data come from PubChem BioAssay (NCI).
